PubChem BioAssay (Tox21)
Unmarked numbers belong to inactive results. Records with an inconclusive call do not appear. A call without a number means that no potency is given here. The source made the active and inactive calls. Unless noted, calls come from the whole dose curve; as a rule, active = well fitted curve in the direction sought with a large enough effect in the repeat runs; inconclusive = weak or mixed curves; inactive = no such curve, though single readings can be large; an effect the other way counts as inactive or inconclusive.

Key:
[1] = target: Estrogen receptor (Homo sapiens) (UniProt P03372); test: qHTS assay to identify small molecule agonists of the estrogen receptor alpha (ER-alpha) signaling pathway in the presence of an antagonist (AID 1259383; calls by dose curve; note: nearly all actives have a fitted effect of over 15% in size; note: potency is the fitted concentration of half-maximal effect; for activation: top concentration of the series differs between compounds)
Estrogen receptor (Homo sapiens), sequence (P03372 whole entry, looked up): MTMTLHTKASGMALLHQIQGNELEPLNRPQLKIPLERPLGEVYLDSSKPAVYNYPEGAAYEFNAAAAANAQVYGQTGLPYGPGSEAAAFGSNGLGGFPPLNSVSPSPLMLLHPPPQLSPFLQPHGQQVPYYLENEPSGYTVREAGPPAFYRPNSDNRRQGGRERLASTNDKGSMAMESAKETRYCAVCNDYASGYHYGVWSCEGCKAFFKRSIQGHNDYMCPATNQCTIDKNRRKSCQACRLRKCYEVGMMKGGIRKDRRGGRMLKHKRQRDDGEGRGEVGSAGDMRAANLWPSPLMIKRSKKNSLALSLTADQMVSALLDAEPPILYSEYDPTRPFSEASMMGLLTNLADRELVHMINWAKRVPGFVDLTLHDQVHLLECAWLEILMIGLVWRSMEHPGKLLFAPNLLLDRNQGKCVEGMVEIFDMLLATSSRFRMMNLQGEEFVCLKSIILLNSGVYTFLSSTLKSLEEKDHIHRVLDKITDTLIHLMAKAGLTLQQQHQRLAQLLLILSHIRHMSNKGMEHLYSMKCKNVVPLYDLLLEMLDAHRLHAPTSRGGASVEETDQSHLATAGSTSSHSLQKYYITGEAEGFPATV
Outline: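 VM7Luc4E2, endog. ER-alpha + 4×ERE-luc; charcoal-stripped FBS, phenol red-free, 5 d; 24hr plating; +10.0nM ICI-182,780 (final); cpds 15 conc, 22hr, 37C/5% CO2; ONE-Glo luminescence.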

[2] = qHTS assay to identify small molecule agonists of the estrogen receptor alpha (ER-alpha) signaling pathway in the presence of an antagonist - cell viability counter screen (AID 1259386);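 note: series mostly up to about 92 µM; cells exposed to compounds for 22 h at 37 °C before the viability read; nearly all actives have a fitted effect of over 30% in size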
Outline: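 VM7Luc4E2, stripped-serum pre-culture 5 d; 24hr plating; +ICI-182,780 10.0nM final; cpds 15 conc, 22hr, 37C/5% CO2; CellTiter-Fluor added at 21hr, fluorescence 1hr later.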

[3] = target: Progesterone receptor (Homo sapiens) (UniProt P06401); test: qHTS assay to identify small molecule agonists of the progesterone receptor (PR) signaling pathway (AID 1346784; calls by dose curve; note: nearly all actives have a fitted effect of over 30% in size; note: potency is the fitted concentration of half-maximal effect)
Progesterone receptor (Homo sapiens), sequence (P06401 whole entry, looked up): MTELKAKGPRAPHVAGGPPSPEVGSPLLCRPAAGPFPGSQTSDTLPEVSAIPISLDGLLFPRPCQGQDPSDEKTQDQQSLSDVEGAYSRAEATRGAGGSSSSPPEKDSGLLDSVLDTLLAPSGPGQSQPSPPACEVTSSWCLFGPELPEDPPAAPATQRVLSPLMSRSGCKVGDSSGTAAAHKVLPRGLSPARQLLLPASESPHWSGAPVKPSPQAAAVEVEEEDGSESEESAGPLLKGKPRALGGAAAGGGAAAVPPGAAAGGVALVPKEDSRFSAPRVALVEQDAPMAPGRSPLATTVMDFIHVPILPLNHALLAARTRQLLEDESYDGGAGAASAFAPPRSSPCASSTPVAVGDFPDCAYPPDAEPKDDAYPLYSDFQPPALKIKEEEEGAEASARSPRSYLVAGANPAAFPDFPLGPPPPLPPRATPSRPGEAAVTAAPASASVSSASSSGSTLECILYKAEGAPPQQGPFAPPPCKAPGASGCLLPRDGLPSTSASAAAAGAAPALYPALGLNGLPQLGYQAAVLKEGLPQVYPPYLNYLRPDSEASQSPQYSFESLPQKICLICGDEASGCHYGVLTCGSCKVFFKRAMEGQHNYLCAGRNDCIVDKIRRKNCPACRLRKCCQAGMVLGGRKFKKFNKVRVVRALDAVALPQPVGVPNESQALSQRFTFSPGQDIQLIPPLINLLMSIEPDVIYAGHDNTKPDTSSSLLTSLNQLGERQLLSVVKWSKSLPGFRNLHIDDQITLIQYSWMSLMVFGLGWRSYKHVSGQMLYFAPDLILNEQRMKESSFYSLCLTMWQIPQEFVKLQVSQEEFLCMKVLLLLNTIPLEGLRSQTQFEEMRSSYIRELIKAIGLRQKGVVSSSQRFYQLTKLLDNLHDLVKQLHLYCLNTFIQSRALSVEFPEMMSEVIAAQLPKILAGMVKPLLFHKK
Outline: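 Reporter assay, GripTite PR-UAS-bla HEK 293T cells: 16 hr exposure to DMSO-dissolved compounds at 37C, 5% CO2, in steroid-depleted (2% charcoal-stripped FBS) medium; beta-lactamase measured by FRET fluorescence.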

[4] = target: Progesterone receptor (Homo sapiens) (UniProt P06401); test: qHTS assay to identify small molecule antagonists of the progesterone receptor (PR) signaling pathway (AID 1346795; active = well fitted inhibition curve with a large enough effect in the signal ratio in the repeat runs, not every such curve was filed as active; the % refers to the signal ratio; note: potency is the fitted concentration of half-maximal effect)
Outline: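 Stimulus R5020 at 1 nM final; cells HEK293T PR-UAS-bla; medium with 2% charcoal-stripped FBS; compound exposure 16 hr at 37C, 5% CO2; detection by FRET beta-lactamase substrate, 2 hr, room temperature.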

[5] = qHTS assay to identify small molecule antagonists of the progesterone receptor (PR) signaling pathway - cell viability counter screen (AID 1346798); note: series mostly up to about 92 µM; nearly all actives have a fitted effect of over 50% in size
Outline: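 In the same plates used for the beta-lactamase readout, cell viability of compound- and R5020-treated PR-UAS-bla HEK293T cells (16 hr, 37C) was assessed by CellTiter-Glo luminescence.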

[6] = qHTS assay to identify small molecule agonists of the progesterone receptor (PR) signaling pathway - cell viability counter screen (AID 1346799; calls by dose curve; note: nearly all actives have a fitted effect of over 45% in size)
Outline: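 Multiplexed viability read: CellTiter-Glo luminescence, 30 min RT, following LiveBLAzer FRET measurement on PR-UAS-bla HEK293T cells exposed to compounds 16 hr.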

[7] = qHTS assay to identify small molecule antagonists of the TGF-beta/Smad signaling pathway - cell viability counter screen (AID 1346824); note: nearly all actives have a fitted effect of over 50% in size
Outline: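 SBE-bla HEK 293T cells were plated overnight at 37 C, then given compounds in DMSO plus TGF-beta1 (added as 0.25 ng/mL solution) for 5 hr. After the bla read, CellTiter-Glo was added to the same wells and luminescence read after 30 min at room temperature.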

[8] = qHTS assay to identify small molecule agonists of the TGF-beta/Smad signaling pathway - cell viability counter screen (AID 1346829); note: top concentration of the series differs between compounds; nearly all actives have a fitted effect of over 45% in size
Outline: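 After overnight seating at 37 C and 5% CO2, reporter cells got compounds for 5 hr and FRET substrate for 2 hr; cell viability then came from CellTiter-Glo luminescence.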

[9] = Human pregnane X receptor (PXR) small molecule agonists, qHTS cell viability counter screen (AID 1346977); note: nearly all actives have a fitted effect of over 50% in size
Outline: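 In each well, the PXR reporter HepG2 line was checked for viability: CellTiter-Fluor reagent added 23hr post-dosing, fluorescence read after 1hr incubation at 37C.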

[10] = Caspase-3/7 induction in HepG2 cells by small molecules, qHTS assay (AID 1346978); note: nearly all actives have a fitted effect of over 15% in size
Outline: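 Wild-type HepG2 cells (2,000/well) were settled 5 h at 37 C, 5% CO2, then exposed to compounds in DMSO for 17 h. Caspase-3/7 activity was read by luminescence 30 min after adding Caspase-Glo 3/7 reagent at room temperature.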

[11] = Caspase-3/7 induction in CHO-K1 cells by small molecules, qHTS cell viability counter screen (AID 1346979); note: nearly all actives have a fitted effect of over 35% in size
Outline: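 Following a 5hr settling period, CHO-K1 cells at 1,500 per well received DMSO-dissolved compounds. Cell viability was quantified 16hr later by CellTiter-Fluor fluorescence, measured after 1hr with reagent at 37C.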

[12] = Caspase-3/7 induction in CHO-K1 cells by small molecules, qHTS assay (AID 1346980); note: nearly all actives have a fitted effect of over 15% in size
Outline: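 Wild-type cells were seeded at 1,500 per well and settled 5 hr at 37 C, 5% CO2, then exposed to DMSO-dissolved compounds for 17 hr. Caspase-Glo 3/7 reagent was added, and luminescence was read after 30min at room temperature.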

[13] = Caspase-3/7 induction in HepG2 cells by small molecules, qHTS cell viability counter screen (AID 1346981); note: series mostly up to about 92 µM; nearly all actives have a fitted effect of over 30% in size
Outline: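 HepG2, WT, 2,000 cells/well; 5 hr pre-incubation 37 C/5% CO2; compound pin-transferred from DMSO; 16 hr exposure; CellTiter-Fluor, 1 hr; fluorescence read.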

[14] = qHTS assay to identify small molecule agonists of the TGF-beta/Smad signaling pathway (AID 1346859; active = well fitted activation curve with a large enough effect in the signal ratio in the repeat runs, not every such curve was filed as active; the % refers to the signal ratio; note: series mostly up to about 77 µM)
Outline: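 Screening used HEK 293T SBE-bla cells at 4,000/well. Test agents: 5 hr, 37 C. Detection: FRET substrate, 2 hr RT, then excitation 405 nm with emissions at 460 and 530 nm.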

[15] = target: Thyrotropin-releasing hormone receptor (Homo sapiens) (UniProt P34981); test: qHTS assay to identify small molecule antagonists of the thyrotropin-releasing hormone receptor (TRHR) signaling pathway (AID 1346877; active = well fitted inhibition curve with a large enough effect in the repeat runs, not every such curve was filed as active; note: series mostly up to about 51 µM)
Thyrotropin-releasing hormone receptor (Homo sapiens), sequence (P34981 whole entry, looked up): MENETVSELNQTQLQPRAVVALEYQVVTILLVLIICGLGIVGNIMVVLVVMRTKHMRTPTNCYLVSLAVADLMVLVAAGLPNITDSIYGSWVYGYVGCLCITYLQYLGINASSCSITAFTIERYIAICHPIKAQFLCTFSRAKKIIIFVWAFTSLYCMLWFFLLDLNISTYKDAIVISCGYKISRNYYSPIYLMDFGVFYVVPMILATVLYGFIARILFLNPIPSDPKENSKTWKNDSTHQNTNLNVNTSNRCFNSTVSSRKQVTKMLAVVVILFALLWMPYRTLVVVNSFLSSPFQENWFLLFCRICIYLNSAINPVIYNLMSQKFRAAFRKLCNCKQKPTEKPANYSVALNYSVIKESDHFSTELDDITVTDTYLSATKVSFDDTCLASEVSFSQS
Outline: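 Intracellular calcium fluorescence, read kinetically every second over 3 min, reports TRH-evoked signalling in HEK293 cells carrying TRHR. Test compounds were added 5 min ahead of a 1 nM TRH challenge.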

[16] = target: Thyrotropin-releasing hormone receptor (Homo sapiens) (UniProt P34981); test: qHTS assay to identify small molecule agonists of the thyrotropin-releasing hormone receptor (TRHR) signaling pathway (AID 1346891; calls by dose curve; note: series mostly up to about 58 µM)
Outline: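 Readout was intracellular calcium fluorescence in TRHR-Hek293 cells. Cells were incubated 18 h, dye-loaded 2 h at 37 °C, and treated with compound in agonist mode.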

[17] = target: Nuclear receptor subfamily 1 group I member 2 (Homo sapiens) (UniProt O75469); test: Human pregnane X receptor (PXR) small molecule agonists, qHTS assay (AID 1346982); note: nearly all actives have a fitted effect of over 35% in size; note: potency is the fitted concentration of half-maximal effect
Nuclear receptor subfamily 1 group I member 2 (Homo sapiens), sequence (O75469 whole entry, looked up): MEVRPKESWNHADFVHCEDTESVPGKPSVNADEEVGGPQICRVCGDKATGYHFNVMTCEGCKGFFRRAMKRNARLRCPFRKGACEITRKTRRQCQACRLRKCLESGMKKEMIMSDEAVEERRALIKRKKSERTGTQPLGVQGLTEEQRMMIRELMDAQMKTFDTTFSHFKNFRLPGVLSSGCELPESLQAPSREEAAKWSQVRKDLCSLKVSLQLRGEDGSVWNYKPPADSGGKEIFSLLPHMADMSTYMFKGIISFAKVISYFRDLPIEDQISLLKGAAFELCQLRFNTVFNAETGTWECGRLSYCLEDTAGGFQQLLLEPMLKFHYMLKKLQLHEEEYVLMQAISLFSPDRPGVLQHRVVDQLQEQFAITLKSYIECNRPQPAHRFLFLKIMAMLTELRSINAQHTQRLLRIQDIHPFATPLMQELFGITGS
Outline: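 Luciferase signal from ONE-Glo (30 min, room temperature) measured activation of hPXR-driven CYP3A4 reporter expression in PXR-Luc HepG2 cells treated with compounds for 24 hr at 37 C.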

[18] = target: Nuclear receptor subfamily 1 group I member 2 (Rattus norvegicus) (UniProt Q9R1A7); test: Rat pregnane X receptor (rPXR) activation by small molecules, qHTS assay (AID 1346983); conditions: rPXR luciferase reporter cells, One-Glo luminescence, 24 h; max activation: hits give high values; note: nearly all actives have a fitted effect of over 20% in size
Nuclear receptor subfamily 1 group I member 2 (Rattus norvegicus), sequence (Q9R1A7 whole entry, looked up): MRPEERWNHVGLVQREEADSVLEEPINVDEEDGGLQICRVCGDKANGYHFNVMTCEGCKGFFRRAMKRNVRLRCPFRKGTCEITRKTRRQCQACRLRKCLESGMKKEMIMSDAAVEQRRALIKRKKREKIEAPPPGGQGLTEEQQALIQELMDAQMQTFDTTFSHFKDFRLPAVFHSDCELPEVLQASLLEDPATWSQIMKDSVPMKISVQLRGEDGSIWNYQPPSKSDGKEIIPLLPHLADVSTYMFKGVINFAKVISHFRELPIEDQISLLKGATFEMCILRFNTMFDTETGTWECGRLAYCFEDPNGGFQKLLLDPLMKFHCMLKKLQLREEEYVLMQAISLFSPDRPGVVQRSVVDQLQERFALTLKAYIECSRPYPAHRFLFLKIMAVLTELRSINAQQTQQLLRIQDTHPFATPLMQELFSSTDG
Outline: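 Cell-based rPXR luciferase reporter assay, 2,000 cells per well, rested 5hr at 37 C before compound addition in DMSO, then 24 hr at 37 C. One-Glo reagent was added and luminescence read after 30 min at room temperature.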

SMILES	Potency [1]	outcome [2]	Potency [3]	Potency [4]	outcome [5]	Potency [6]	outcome [7]	outcome [8]	outcome [9]	outcome [10]	Potency [11]	outcome [12]	outcome [13]	outcome [14]	outcome [15]	Potency [16]	Potency [17]	max activation [18] [%]
Cc1cc2c(cc1CC(=O)c1sccc1S(=O)(=O)Nc1onc(C)c1Cl)OCO2	inactive	inactive	inactive	inactive	inactive	inactive	inactive	inactive	inactive	inactive	inactive	inactive	inactive	–	–	–	–	–
CC(C)c1cc(C(C)C)cc(C(C)C)c1	inactive	inactive	inactive	inactive	inactive	inactive	inactive	inactive	inactive	–	inactive	inactive	inactive	inactive	inactive	inactive	inactive	–
CN(C)c1ccncc1	inactive	inactive	inactive	inactive	inactive	inactive	inactive	–	inactive	inactive	inactive	inactive	inactive	inactive	–	–	inactive	–
CN1C(CCl)Nc2cc(Cl)c(S(N)(=O)=O)cc2S1(=O)=O (stereo not drawn)	inactive	inactive	inactive	inactive	inactive	inactive	inactive	–	inactive	inactive	inactive	inactive	inactive	inactive	–	–	inactive	-9.91
CC(=O)O[C@@H]1CC2C3CCc4cc(OC(=O)c5ccccc5)ccc4C3CCC2(C)[C@H]1OC(C)=O (stereo partly drawn)	0.0473 µM (active)	inactive	inactive	–	–	inactive	–	inactive	inactive	inactive	inactive	inactive	inactive	inactive	inactive	inactive	inactive	–
COC(=O)c1c(C)cc(O)c(C)c1O	inactive	inactive	inactive	19.3 µM (active)	inactive	–	–	–	inactive	inactive	–	inactive	inactive	–	inactive	inactive	61.1 µM (active)	–
O=C(O)COc1ccc2ccccc2c1	inactive	inactive	inactive	inactive	inactive	inactive	inactive	–	inactive	inactive	–	inactive	inactive	–	inactive	inactive	inactive	–
CC(=O)OCC(=O)[C@@]1(O)CC[C@H]2[C@@H]3CCC4=CC(=O)C=C[C@]4(C)[C@H]3[C@@H](O)C[C@@]21C	inactive	inactive	–	–	inactive	–	inactive	inactive	inactive	–	–	inactive	inactive	inactive	–	–	inactive	–
C/C=C(\C)C=O	inactive	inactive	21.8 µM (active)	inactive	inactive	inactive	inactive	inactive	inactive	inactive	inactive	inactive	inactive	inactive	inactive	inactive	inactive	–
Cc1cc(C)c(C)c(C)c1	inactive	inactive	inactive	inactive	inactive	inactive	inactive	–	inactive	inactive	inactive	inactive	inactive	–	–	–	inactive	–
N#Cc1ccccc1C#N	inactive	inactive	inactive	–	inactive	inactive	–	inactive	inactive	inactive	inactive	inactive	inactive	inactive	inactive	inactive	–	–
O=S(=O)(O)c1ccc(Cl)cc1	inactive	inactive	inactive	inactive	inactive	inactive	inactive	–	inactive	inactive	inactive	inactive	inactive	inactive	inactive	inactive	inactive	–
Cc1ccc(NC(N)=O)cc1	inactive	inactive	inactive	inactive	inactive	inactive	inactive	inactive	inactive	inactive	inactive	inactive	inactive	inactive	inactive	inactive	inactive	–
CO/N=C(\C(=O)O)c1csc(NC(=O)CCl)n1	inactive	inactive	inactive	inactive	inactive	inactive	inactive	inactive	inactive	inactive	inactive	inactive	inactive	inactive	inactive	inactive	inactive	–
CCOC(=O)CC	inactive	inactive	inactive	inactive	inactive	inactive	inactive	inactive	inactive	inactive	inactive	inactive	inactive	inactive	–	–	inactive	–
Cc1ccccc1OCC(=O)O	inactive	inactive	inactive	inactive	inactive	inactive	–	inactive	inactive	–	inactive	inactive	inactive	inactive	inactive	inactive	inactive	–
C[C@@H](CN1CC(=O)NC(=O)C1)N1CC(=O)NC(=O)C1	inactive	inactive	inactive	inactive	inactive	inactive	inactive	–	inactive	inactive	inactive	inactive	inactive	inactive	inactive	inactive	inactive	-0.624
O=CN1CCCCC1	inactive	inactive	inactive	inactive	inactive	inactive	inactive	–	inactive	inactive	inactive	inactive	inactive	inactive	–	–	inactive	–
